Assay outcomes from PubChem.
Bfl-1 A1 inh = inhibitors of the anti-apoptotic protein A1, read as caspase activation. MEF A1-2A-BIM cells, Caspase-Glo 3/7 luminescence, 3 h; percent of clofoctol response, vehicle zero. caspase activation, % (concentration not given with the values). 330,000 tested, 0.066% active. AID 2462;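 active = over half of replicate activation scores above 10%, or exactly half above 10 with the replicate mean above 10; inconclusive = replicate mean below 10 yet half the replicates above 10; inactive = over half of replicates below 10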
Mdm2-MdmX inh = disrupts the human Mdm2-MdmX interaction; inhibition, % at 8 µM; O15151+Q00987; 330,000 tested, 3% active; SaOS-2 split-luciferase Mdm2/MdmX complementation, luminescence;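 active = inhibition of at least 50% at 8 µM in the primary screen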
Target sequence (O15151 whole entry, looked up): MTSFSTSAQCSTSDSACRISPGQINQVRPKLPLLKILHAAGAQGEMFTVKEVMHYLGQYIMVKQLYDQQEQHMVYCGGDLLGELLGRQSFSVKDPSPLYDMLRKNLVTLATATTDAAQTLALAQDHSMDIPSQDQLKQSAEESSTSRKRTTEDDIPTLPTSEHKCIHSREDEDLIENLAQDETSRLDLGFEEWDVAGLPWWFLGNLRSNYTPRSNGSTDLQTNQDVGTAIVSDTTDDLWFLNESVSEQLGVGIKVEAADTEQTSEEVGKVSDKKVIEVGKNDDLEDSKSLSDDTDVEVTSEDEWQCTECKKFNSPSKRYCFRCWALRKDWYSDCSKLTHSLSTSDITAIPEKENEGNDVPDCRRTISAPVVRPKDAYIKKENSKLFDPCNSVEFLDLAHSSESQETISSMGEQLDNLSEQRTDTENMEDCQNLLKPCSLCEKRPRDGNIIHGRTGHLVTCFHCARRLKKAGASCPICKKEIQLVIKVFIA
Target sequence (Q00987 whole entry, looked up): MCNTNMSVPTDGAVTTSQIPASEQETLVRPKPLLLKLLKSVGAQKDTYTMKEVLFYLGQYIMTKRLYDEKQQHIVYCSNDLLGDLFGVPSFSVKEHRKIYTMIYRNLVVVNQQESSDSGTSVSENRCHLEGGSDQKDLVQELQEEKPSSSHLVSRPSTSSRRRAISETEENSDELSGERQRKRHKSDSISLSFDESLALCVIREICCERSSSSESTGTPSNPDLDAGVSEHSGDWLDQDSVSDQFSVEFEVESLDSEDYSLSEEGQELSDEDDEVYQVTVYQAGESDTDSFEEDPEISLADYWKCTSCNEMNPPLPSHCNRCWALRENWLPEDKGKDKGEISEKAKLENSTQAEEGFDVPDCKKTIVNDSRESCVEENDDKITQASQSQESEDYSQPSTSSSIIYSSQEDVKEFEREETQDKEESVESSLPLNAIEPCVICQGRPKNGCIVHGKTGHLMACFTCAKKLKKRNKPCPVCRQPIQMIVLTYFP
CSC inhib = blocks cancer stem cells; cancer stem cell-like cells viability, luminescence; inhibition, % at 7.5 µM; 300,000 tested, 1.1% active; AID 2717; in the data active = inhibition above about 75%; inconclusive = no clear call, values can overlap the other calls; tested in HMLE shEcad cells
Beta apoptosis = blocks beta cell apoptosis; INS-1E cytokine-induced death, ATP luminescence, 48 h; percent of positive-control rescue, neutral wells zero; protection from apoptosis, % (no concentration beside the values); 300,000 tested, 0.8% active; AID 435005;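 active = Every replicate reaches about 75%, or at least half do and their mean reaches it too, limit read from the data; inconclusive = At least half of replicates reach the limit but their mean does not; inactive = Under half of replicates reach the limit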;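 note: 0% = cytokine-treated negative control wells and 100% = positive control rescue; higher means more ATP so stronger rescue from cytokine killing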
aSyn UTR inh = MLPCN primary screen, SNCA 5' untranslated region; alpha-synuclein 5'UTR reporter, inhibitor activity; inhibition, % (tested at 7.5 µM); 300,000 tested, 0.82% active; AID 1813; in the data active = inhibition above about 60%; inconclusive = no clear call, values can overlap the other calls;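 note: H4 neuroglioblastoma cells stably carrying SNCA 5'UTR luciferase fusion; 0% = DMSO wells and 100% = positive control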
An asterisk follows results filed as active; u = inconclusive; x = no result given. In the library only some 4.1% were active in any assay of this set; here they are far more common.

SMILES	Bfl-1 A1 inh	Mdm2-MdmX inh	CSC inhib	Beta apoptosis	aSyn UTR inh
CCOC(=O)N1CCC(NC(=O)c2ccc3c(c2)N(CC)CCS3)CC1	1	19	-5	-4	5
C=CCSc1nc(N)c(C#N)c(-c2ccc(C)cc2)c1C#N	0	25	-2	x	43
Cc1ccc(S(=O)(=O)N2CCOCC2)cc1NC(=O)COC(=O)CCc1c[nH]c2ccccc12	1	1	x	-4	x
NNc1ncnc2scc(-c3ccc(Cl)cc3)c12	0	-2	-6	94*	25
Cc1nc(-c2ccc(C(=O)Nc3ccc(F)cc3)cc2)cs1	-6	-89	14	18	-109
COc1cccc(/C=N/NC(=O)c2ccoc2C)c1O	-8	23	14	86*	-71
C/C(Cc1ccccc1)=N\NC(=O)c1ccccn1	0	2	-2	-4	-67
O=C1/C(=C/Nc2ccc3c(c2)OCO3)CCc2ccccc21	-8	10	57	29	96*
O=C(Cc1ccsc1)NNC(=O)c1ccccc1O	0	27	13	5	-40
Nc1ccc(C(=O)N/N=C/c2cn(Cc3cccc(F)c3)c3ccccc23)cc1	0	10	17	-4	70*
CCCC(O)(c1ccc(Br)cc1)C(CN1CCOCC1)c1ccc(Cl)cc1 (stereo not drawn)	0	24	93*	13	3
CCOC(=O)c1c(NC(=O)CC(C)C)sc(C(C)=O)c1C	0	17	-10	x	12
O=[N+]([O-])c1ccc(N2CCN(CCOc3nonc3-c3ccccc3)CC2)c(Cl)c1	0	27	8	119*	25
CCOC(=O)c1c(C)[nH]c(C(=O)N/N=C\c2ccccc2O)c1C	-2	x	79*	77*	87*
COc1cc(/C=C2/SC(=S)N(Cc3ccccc3)C2=O)ccc1O	0	6	100*	-1	-67
CC(C)(C)c1ccc(C(=O)Nc2nnc(Cc3c[nH]c4ccccc34)s2)cc1	1	-2	96*	4	-11
Cc1ccc(C(=O)NC(=S)Nc2ccc(-c3cc4ccccc4oc3=O)cc2)c(C)c1	0	22	-13	-4	88*
Cc1ccc2[nH]c(-c3ccccc3)cc(=O)c2c1	0	11	11	28	89*
CCCOc1ccc(N)cc1N	2	18	30	99*	12
Cc1ccc(-c2ccc(OC(=O)c3ccc(=O)[nH]c3)c(C)c2)cc1	0	13	76*	-3	-21
CN(C)c1ccc(-c2nc3cc(N)ccc3o2)cc1	-11	-62	15	3	93*
Cc1nc(-c2ccc(C(=O)Nc3ccccc3F)cc2)cs1	-8	-90	38	-7	92*
COc1ccc(/C=N\n2nnc3ccccc32)cc1	-17	-149	1	-9	73*
Cc1ccc(NC(=O)c2cc(Cl)nc3ccccc23)cc1	0	30	35	4	-30
CCCCCCc1ccc(N2C[C@H](Cc3ccccc3)[C@@H](CC(=O)NCc3ccc(OC)cc3)C2=O)cc1	0	37	64	100*	8
SMILES	Bfl-1 A1 inh	Mdm2-MdmX inh	CSC inhib	Beta apoptosis	aSyn UTR inh
C/C(=N\NC(=O)c1ccccc1Cl)c1ccccn1	-1	48	33	93*	82*
CCCOc1cc(NCc2ccccc2)c2ncn(C(C)C)c2c1	0	34	46	124*	x
Cc1ccc2[nH]c(=O)c3cc(C(=O)N(C)C4CCCCC4)sc3c2c1	-1	-25	2	5	-30
CCN1CCN(c2cc(C)c3cc(NC(=S)N4CCC5(CC4)OCCO5)ccc3n2)CC1	0	21	15	-2	-5
COc1ccc(C)cc1NC(=O)CSc1nnc(COc2ccc(Cl)cc2)n1Cc1ccco1	0	29	79*	4	16
N#CC1=C(N)NC(SCc2ccccc2)=C(C#N)C12CCCC2	-1	40	78*	-6	-26
CCNC(=O)C(=O)N/N=C/c1cc([N+](=O)[O-])ccc1O	0	2	x	1	-3
CC(Sc1nnc2ccccn12)C(=O)Nc1ncc(Cl)cc1Cl (stereo not drawn)	-1	-10	3	3	-38
COc1ccc(NC(=O)CN(C)C(=O)/C=C/c2ccc(S(=O)(=O)N3CCCCCC3)cc2)cc1	u	27	14	75*	u
Cc1ccc2c(c1)Cc1nc3ccccc3nc1-2	-7	-68	0	2	71*
CCC(=O)NC(c1ccco1)c1cc(Cl)c2ccccc2c1O (stereo not drawn)	-1	-24	2	-5	x
Cc1ccc(SCC(=O)NNC(=O)CCS(=O)(=O)c2ccccc2)cc1	0	-8	3	4	x
NC(=O)N1c2ccccc2C=Cc2ccccc21	0	15	-8	-18	-21
Cc1nnc(NC(=O)c2nn(CC(C)C)c(=O)c3ccccc23)s1	1	6	-2	3	20
O=C(CC1NCCc2ccccc21)Nc1ccc(Oc2ccccc2)cc1 (stereo not drawn)	-2	8	95*	x	13
COc1cc(OC)c(C#N)c(S(=O)(=O)Cc2ccccc2)c1	0	1	3	-3	-3
CSc1ncccc1C(=O)OCC(=O)c1[nH]c(C)c(C(C)=O)c1C	-1	15	x	1	x
Cn1c(=O)c2c(nc(CN3CCC(C(N)=O)CC3)n2Cc2c(F)cccc2Cl)n(C)c1=O	1	-36	-4	-3	-22
CC1C(=O)N2CCCc3cc(NC(=O)C(=O)NCc4ccccn4)cc1c32 (stereo not drawn)	0	8	-7	-2	17
O=C(OCCN1C(=O)c2cccc3c(N4CCOCC4)ccc(c23)C1=O)c1ccc(Cl)cc1Cl	1	x	21	-2	99*
COC(=O)c1c(NC(=O)c2ccco2)sc2c1CCC2	0	-18	76*	4	-20
Cc1cc(-c2csc(NC(=O)c3cc4ccccc4o3)n2)c(C)n1C	-1	9	3	-3	-53
CC12CCC(C/C1=N\N=C1\NC(=O)/C(=C\c3cccc(Br)c3)S1)C2(C)C (stereo not drawn)	0	17	105*	20	13
CCNc1nc(NC(C)C)nc(Oc2ccc(OCc3ccccc3)nn2)n1	0	28	4	1	33
COc1ccc(S(=O)(=O)Nc2ccc(O)c3ccccc23)cc1	-1	47	x	124*	-68
Cc1nn(CC(=O)Nc2ccc3c(c2)OCO3)c(C)c1Cl	0	-9	-1	0	18
CCOC(=O)C1CCN(c2ncnc3c2cnn3-c2ccc(Cl)cc2)CC1	1	17	-14	-2	65*
O=C(NCC(c1ccco1)N1CCCC1)c1ccc(Cl)c(S(=O)(=O)N2CCc3ccccc32)c1 (stereo not drawn)	-1	46	x	75*	x
